# Laboratory results published in PubChem BioAssay (EPA / NIEHS).
# Records with an inconclusive call do not appear. Active and inactive are the calls of the source. Rule for the calls: active = hit-call score of the fitted dose curve at least 0.9, where 1 is the maximum; inconclusive = response in the unintended direction; inactive = score below 0.9.
# Target: rat CYP2D1, Cyp2d1 (gene 266684) (UniProt P10633)
# Test: NVS_ADME_rCYP2D1: NovaScreen (NVS) CYP450-related Enzyme Activity (ADME) Assay for rat CYP2D1 (AID 2283122)
# Method: NVS_ADME_rCYP2D1 is a biochemical, single-readout assay that uses extracted gene-proteins in a cell-free assay. Measurements were taken 0.75 hour after chemical dosing in a 96-well plate.NVS_ADME_rCYP2D1 is one of one assay component(s) measured or calculated from the NVS_ADME_rCYP2D1 assay. It is designed to make measurements of enzyme activity, a form of enzyme reporter, as detected with fluorescence intensity signals by Fluorescence technology.Data from the assay component NVS_ADME_rCYP2D1 was analyzed into 1 assay endpoint. This assay endpoint, NVS_ADME_rCYP2D1, was analyzed in the positive analysis fitting direction relative to Acetonitrile as the negative control and baseline of activity. Using a type of enzyme reporter, loss-of-signal activity can be used to understand changes in the enzymatic activity as they relate to the gene Cyp2d1. Furthermore, this assay endpoint can be referred to as a primary readout, because this assay has produced multiple assay endpoints where this one serves a enzymatic activity function. To generalize the intended target to other relatable targets, this assay endpoint is annotated to the cyp intended target family, where the subfamily is xenobiotic metabolism.
# Binding assays used specific radioligands (tritiated, iodinated) with non-radioactive competitive displacement ligands in agonist or antagonist protocols (as indicated) and various reference compounds and inhibitors to titrate specific binding to receptors and transporters. Most enzyme assays (CYPs, kinases, phosphatases, proteases, HDACs) used recombinant protein and specific substrates (fluorescence mostly, some colorimetric and radioactive) and inhibitors, followed by a biochemical separation of substrate and product. All assays for the biochemical HTS were initially run in duplicate at a single concentration (10 uM for CYP450 assays and 25 uM for all others). Assay-chemical combinations meeting a pre-defined threshold (e.g., 30% inhibition and other criteria defined below) were then run in singleton concentration-response format with maximum concentration of 20 uM for CYPs and 50 uM for all others. Each assay was run with positive and negative controls, and concurrent controls on every plate. The follow-up (secondary) screen tested active chemical-pairs in concentration series, as well as a few additional assays not tested in the primary screen, some selected negative inactives, and several cases re-run in the concentration series for confirmatory purposes.
# rat CYP2D1, Cyp2d1 (gene 266684), sequence (P10633 whole entry, looked up): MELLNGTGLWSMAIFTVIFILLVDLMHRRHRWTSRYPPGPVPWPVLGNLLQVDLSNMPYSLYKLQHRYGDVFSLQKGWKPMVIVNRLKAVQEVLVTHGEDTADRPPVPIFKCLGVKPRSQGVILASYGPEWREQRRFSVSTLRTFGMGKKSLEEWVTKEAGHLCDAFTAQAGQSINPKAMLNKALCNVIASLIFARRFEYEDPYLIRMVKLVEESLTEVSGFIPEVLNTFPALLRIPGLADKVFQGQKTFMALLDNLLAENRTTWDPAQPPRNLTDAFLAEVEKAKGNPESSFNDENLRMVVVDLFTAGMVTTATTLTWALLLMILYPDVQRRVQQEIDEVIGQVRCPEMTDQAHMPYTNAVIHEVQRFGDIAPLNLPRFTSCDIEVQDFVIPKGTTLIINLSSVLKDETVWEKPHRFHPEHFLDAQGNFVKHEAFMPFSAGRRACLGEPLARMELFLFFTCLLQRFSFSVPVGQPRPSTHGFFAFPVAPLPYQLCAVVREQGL
Structure (SMILES),AC50,outcome
OC(c1ccc(Cl)cc1)(c1cncnc1)c1ccccc1Cl (stereo not given),7.23 µM (active),
O=C(Nc1ccccc1)Nc1ccnc(Cl)c1,10 µM (active),
CCOC(=O)C(Cl)Cc1cc(-n2nc(C)n(C(F)F)c2=O)c(F)cc1Cl (stereo not given),,inactive
CO/C=C(/C(=O)OC)c1ccccc1Oc1cc(Oc2ccccc2C#N)ncn1,5.45 µM (active),
CC1COC(Cn2cncn2)(c2ccc(Oc3ccc(Cl)cc3)cc2Cl)O1 (stereo not given),0.685 µM (active),
CCOP(=S)(OCC)SCn1c(=O)oc2cc(Cl)ccc21,7.17 µM (active),
C=CCC1=C(C)[C@@H](OC(=O)[C@@H]2[C@@H](C=C(C)C)C2(C)C)CC1=O,1.05 µM (active),
CCCC1COC(Cn2cncn2)(c2ccc(Cl)cc2Cl)O1 (stereo not given),6.88 µM (active),
Cc1ccc(-c2c(Cl)nc(C#N)n2S(=O)(=O)N(C)C)cc1,13 µM (active),
COC(=O)N(OC)c1ccccc1COc1ccn(-c2ccc(Cl)cc2)n1,,inactive
